Laboratory results reported in PubChem BioAssay (Tox21).
Results filed as inconclusive are left out. Active and inactive are the calls of the source. Unless noted, calls come from the whole dose curve; as a rule, active = well fitted curve in the direction sought with a large enough effect in the repeat runs; inconclusive = weak or mixed curves; inactive = no such curve, though single readings can be large; an effect the other way counts as inactive or inconclusive.

Assays:
[1] = qHTS assay to identify small molecule HDAC inhibitors (AID 1259364);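 note: wild-type HCT-116 cells with endogenous class I/II HDAC activity; top concentration of the series differs between compounds; nearly all actives have a fitted effect of over 45% in size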
Outline: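 After a 2 hr compound incubation (37C, 5% CO2), HCT-116 cells seeded at 1,500/well the day before received HDAC-Glo reagent; signal read as luminescence after 30 min at room temperature.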

[2] = qHTS assay to identify small molecule HDAC inhibitors - cell viability counter screen (AID 1259365); note: series mostly up to about 92 µM; nearly all actives have a fitted effect of over 50% in size
Outline: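 HCT-116 wild-type, overnight attachment; 2hr drug exposure, 37C; CellTiter-Glo luminescent ATP readout after 30min RT.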

[3] = qHTS assay to identify small molecule agonists of the sonic hedgehog signaling (Shh) pathway - cell viability counter screen (AID 1259366); note: nearly all actives have a fitted effect of over 50% in size
Outline: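 Compounds in DMSO were pin-transferred onto 3T3 Gli1-Luc cells that had settled 4hr; plates then stood 24hr at 37C and 5% CO2. One hour before the end, CellTiter-Fluor was added and fluorescence recorded.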

[4] = qHTS assay to identify small molecule antagonists of the sonic hedgehog signaling (Shh) pathway (AID 1259369; calls by dose curve; note: nearly all actives have a fitted effect of over 45% in size)
Outline: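 Gli1 transcriptional reporter (firefly Luc) in NIH/3T3 background, conditioned-medium activated. 24hr exposure, luminescence endpoint.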

[5] = target: Estrogen receptor beta (Homo sapiens) (UniProt Q92731); assay: qHTS assay to identify small molecule agonists of the estrogen receptor beta (ER-beta) signaling pathway (AID 1259377; active = well fitted activation curve with a large enough effect in the signal ratio in the repeat runs, not every such curve was filed as active; the % refers to the signal ratio)
Outline: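 qHTS in ER-beta-UAS-bla HEK293T cells: 6 hr settling, then 16 hr compound at 37C, then LiveBLAzer substrate 2 h at RT before fluorescence reading.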

[6] = qHTS assay to identify small molecule agonists of the androgen receptor (AR) signaling pathway in the presence of an antagonist - cell viability counter screen (AID 1259379);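 note: MDA-kb2 human breast cancer cells carrying an MMTV luciferase reporter; series mostly up to about 92 µM; nearly all actives have a fitted effect of over 25% in size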
Outline: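 Counter screen for cell viability run in parallel with the AR agonist-mode luciferase assay. MDA-kb2 cells were co-treated with nilutamide (3.0uM final) and compounds, then incubated 16 hr at 37C, and CellTiter-Fluor fluorescence was measured.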

[7] = qHTS assay to identify small molecule agonists of the estrogen receptor beta (ER-beta) signaling pathway - cell viability counter screen (AID 1259380); note: nearly all actives have a fitted effect of over 30% in size
Outline: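 In this qHTS counter screen, HEK293T cells carrying an ER-beta/UAS beta-lactamase reporter, grown in 2% charcoal-stripped FBS, received compound for 16 hr; ATP-based CellTiter-Glo luminescence was then read after 30 min at room temperature.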

[8] = qHTS assay to identify small molecule antagonists of the estrogen receptor beta (ER-beta) signaling pathway - cell viability counter screen (AID 1259382); note: series mostly up to about 92 µM; nearly all actives have a fitted effect of over 55% in size
Outline: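 HEK293T ER-beta-UAS-bla, 2% charcoal-stripped FBS; compounds + 1nM E2 16 hr 37C; CellTiter-Glo luminescence, 30 min RT.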

[9] = target: Estrogen receptor (Homo sapiens) (UniProt P03372); assay: qHTS assay to identify small molecule agonists of the estrogen receptor alpha (ER-alpha) signaling pathway in the presence of an antagonist (AID 1259383; calls by dose curve; note: top concentration of the series differs between compounds; nearly all actives have a fitted effect of over 15% in size)
Outline: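 ER-alpha agonism measured under antagonist challenge: 10.0nM ICI-182,780 (final) plus compound, 15 concentrations, 22hr, VM7Luc4E2 ERE-luciferase cells. Read by luminescence.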

[10] = qHTS assay to identify small molecule agonists or antagonists of the thyroid stimulating hormone receptor (TSHR) signaling pathway - wild type cell line counter screen (AID 1259384; calls by dose curve)
Outline: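 Wild-type Hek293 cells, 800/well, 18 h at 37C, then compound with Ro20-1724 for 30 min RT. cAMP by HTRF (cAMP-d2/anti-cAMP cryptate), 1 h RT, fluorescence read. 15 concentrations, triplicates.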

[11] = target: Thyrotropin receptor (Homo sapiens) (UniProt P16473); assay: qHTS assay to identify small molecule antagonists of the thyroid stimulating hormone receptor (TSHR) signaling pathway (AID 1259385; calls by dose curve; note: nearly all actives have a fitted effect of over 20% in size)
Outline: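 TSHR-HEK293 cells (800/well) plated 18 h, then compounds with Ro20-1724 and TSH at 1.5 ng/mL final, 30 min at room temperature. cAMP quantified by HTRF (cAMP-d2/anti-cAMP-cryptate, 1 h); 15 concentrations in triplicate.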

[12] = qHTS assay to identify small molecule agonists of the estrogen receptor alpha (ER-alpha) signaling pathway in the presence of an antagonist - cell viability counter screen (AID 1259386);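 note: series mostly up to about 92 µM; cells exposed to compounds for 22 h at 37 °C before the viability read; nearly all actives have a fitted effect of over 30% in size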
Outline: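 Steps: 5-day stripped-FBS culture; seed and incubate 24hr; add ICI-182,780 (10.0nM final); pin 15-point compound titration; incubate 22hr at 37C; add CellTiter-Fluor at 21hr; read fluorescence.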

[13] = target: Progesterone receptor (Homo sapiens) (UniProt P06401); assay: qHTS assay to identify small molecule antagonists of the progesterone receptor (PR) signaling pathway (AID 1346795; active = well fitted inhibition curve with a large enough effect in the signal ratio in the repeat runs, not every such curve was filed as active; the % refers to the signal ratio)
Outline: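 Fluorescence intensity measured 2 hr after adding beta-lactamase FRET substrate to PR-UAS-bla HEK293T cells that had been co-treated 16 hr with compound and 1 nM R5020 (final concentration) in 2% charcoal-stripped FBS.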

[14] = qHTS assay to identify small molecule agonists of the progesterone receptor (PR) signaling pathway - cell viability counter screen (AID 1346799; calls by dose curve; note: nearly all actives have a fitted effect of over 45% in size)
Outline: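 In parallel with the beta-lactamase readout, cytotoxicity toward PR-UAS-bla HEK293T cells was measured by CellTiter-Glo luminescence following 16 hr compound incubation in 2% charcoal-stripped FBS medium.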

[15] = qHTS assay to identify small molecule antagonists of the sonic hedgehog signaling (Shh) pathway - cell viability counter screen (AID 1259367); note: nearly all actives have a fitted effect of over 55% in size
Outline: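 Fluorescence read-out (CellTiter-Fluor, 1 hr at 37C) taken after 23 hr compound treatment of 3T3 Gli1-Luc cells stimulated with conditioned medium. Cells were seeded at 2,000 per well and pre-incubated 4 hr.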

[16] = target: Estrogen receptor beta (Homo sapiens) (UniProt Q92731); assay: qHTS assay to identify small molecule antagonists of the estrogen receptor beta (ER-beta) signaling pathway (AID 1259378; active = well fitted inhibition curve with a large enough effect in the signal ratio in the repeat runs, not every such curve was filed as active; the % refers to the signal ratio)
Outline: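 ER-beta-UAS-bla HEK293T cells in 2% charcoal-stripped FBS medium treated with compound plus 1nM final 17-beta-estradiol for 16 hr at 37C. Beta-lactamase reporter read by FRET substrate fluorescence after 2 hours at room temperature.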

[17] = target: Progesterone receptor (Homo sapiens) (UniProt P06401); assay: qHTS assay to identify small molecule agonists of the progesterone receptor (PR) signaling pathway (AID 1346784; calls by dose curve; note: nearly all actives have a fitted effect of over 30% in size)
Outline: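 Fluorescence from LiveBLAzer B/G FRET substrate cleavage (2 hr, RT) reported PR activation in PR-UAS-bla HEK 293T cells treated 16 hr at 37C/5% CO2 with compounds; medium contained 2% charcoal-stripped FBS.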

[18] = qHTS assay to identify small molecule antagonists of the progesterone receptor (PR) signaling pathway - cell viability counter screen (AID 1346798); note: series mostly up to about 92 µM; nearly all actives have a fitted effect of over 50% in size
Outline: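 CellTiter-Glo luminescence; PR-UAS-bla HEK293T, 3,000 cells/well; compound + R5020, 16 hr, 37C/5% CO2; 30 min RT before read.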

[19] = qHTS assay to identify small molecule agonists of the sonic hedgehog signaling (Shh) pathway (AID 1259368; calls by dose curve;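 note: NIH/3T3-derived 3T3Gli1-Luc cells carrying a stable Gli1-driven firefly luciferase reporter; series mostly up to about 92 µM; nearly all actives have a fitted effect of over 15% in size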)
Outline: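 Stable NIH/3T3 Gli1-Luc reporter clone; 24 hr cpd exposure after a 4 hr settling period; luminescence endpoint.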

[20] = target: Androgen receptor (Homo sapiens) (UniProt P10275); assay: qHTS assay to identify small molecule agonists of the androgen receptor (AR) signaling pathway in the presence of an antagonist (AID 1259381; calls by dose curve; note: nearly all actives have a fitted effect of over 15% in size)
Outline: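 AR antagonist background: nilutamide 3.0uM final. Cell line: MDA-kb2, MMTV-driven luciferase, responsive to both AR and GR. Exposure 16hr, 37C, no CO2; ONE-Glo luminescence.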
% is set by controls: 0 for no effect and ±100 for the full control effect.

Sequence of Estrogen receptor beta (Homo sapiens) (Q92731 whole entry, looked up): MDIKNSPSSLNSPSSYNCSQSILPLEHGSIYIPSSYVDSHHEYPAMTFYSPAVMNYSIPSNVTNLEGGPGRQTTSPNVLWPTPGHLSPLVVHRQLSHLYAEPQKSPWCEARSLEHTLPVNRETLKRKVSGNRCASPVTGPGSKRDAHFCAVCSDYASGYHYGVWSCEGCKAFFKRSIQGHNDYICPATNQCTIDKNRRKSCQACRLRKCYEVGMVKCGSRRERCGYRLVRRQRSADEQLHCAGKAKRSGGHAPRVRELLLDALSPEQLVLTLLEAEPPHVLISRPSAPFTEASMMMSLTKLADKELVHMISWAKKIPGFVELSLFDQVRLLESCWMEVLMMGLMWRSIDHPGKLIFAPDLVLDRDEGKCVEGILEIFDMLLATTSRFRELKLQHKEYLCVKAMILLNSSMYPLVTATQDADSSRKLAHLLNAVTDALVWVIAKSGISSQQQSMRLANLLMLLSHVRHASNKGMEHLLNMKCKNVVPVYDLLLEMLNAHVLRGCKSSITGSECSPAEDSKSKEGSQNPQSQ
Sequence of Progesterone receptor (Homo sapiens) (P06401 whole entry, looked up): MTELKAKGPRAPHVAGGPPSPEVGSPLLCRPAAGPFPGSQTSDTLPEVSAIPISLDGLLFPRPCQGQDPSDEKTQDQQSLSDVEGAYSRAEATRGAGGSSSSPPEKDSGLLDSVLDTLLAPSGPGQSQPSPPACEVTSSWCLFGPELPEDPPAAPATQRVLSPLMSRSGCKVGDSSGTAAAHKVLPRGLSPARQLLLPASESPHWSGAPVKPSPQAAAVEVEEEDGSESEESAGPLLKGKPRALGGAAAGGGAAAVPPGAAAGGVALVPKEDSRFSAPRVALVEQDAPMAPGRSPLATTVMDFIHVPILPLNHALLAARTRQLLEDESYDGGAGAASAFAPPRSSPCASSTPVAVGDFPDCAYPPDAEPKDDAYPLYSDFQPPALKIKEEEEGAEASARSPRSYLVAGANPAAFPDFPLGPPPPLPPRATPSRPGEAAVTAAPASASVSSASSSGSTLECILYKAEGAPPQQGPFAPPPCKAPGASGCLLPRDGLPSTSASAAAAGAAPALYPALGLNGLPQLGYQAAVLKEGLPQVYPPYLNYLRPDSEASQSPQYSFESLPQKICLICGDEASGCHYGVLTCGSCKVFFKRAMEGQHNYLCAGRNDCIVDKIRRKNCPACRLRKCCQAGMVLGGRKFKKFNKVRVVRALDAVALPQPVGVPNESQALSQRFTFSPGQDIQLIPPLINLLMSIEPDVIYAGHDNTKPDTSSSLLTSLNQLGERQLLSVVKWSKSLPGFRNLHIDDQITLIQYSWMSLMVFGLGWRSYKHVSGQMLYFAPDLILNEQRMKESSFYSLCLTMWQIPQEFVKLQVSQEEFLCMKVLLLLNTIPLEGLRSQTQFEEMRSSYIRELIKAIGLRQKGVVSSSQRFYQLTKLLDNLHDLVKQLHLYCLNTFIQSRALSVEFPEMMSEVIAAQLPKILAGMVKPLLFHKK
Sequence of Thyrotropin receptor (Homo sapiens) (P16473 whole entry, looked up): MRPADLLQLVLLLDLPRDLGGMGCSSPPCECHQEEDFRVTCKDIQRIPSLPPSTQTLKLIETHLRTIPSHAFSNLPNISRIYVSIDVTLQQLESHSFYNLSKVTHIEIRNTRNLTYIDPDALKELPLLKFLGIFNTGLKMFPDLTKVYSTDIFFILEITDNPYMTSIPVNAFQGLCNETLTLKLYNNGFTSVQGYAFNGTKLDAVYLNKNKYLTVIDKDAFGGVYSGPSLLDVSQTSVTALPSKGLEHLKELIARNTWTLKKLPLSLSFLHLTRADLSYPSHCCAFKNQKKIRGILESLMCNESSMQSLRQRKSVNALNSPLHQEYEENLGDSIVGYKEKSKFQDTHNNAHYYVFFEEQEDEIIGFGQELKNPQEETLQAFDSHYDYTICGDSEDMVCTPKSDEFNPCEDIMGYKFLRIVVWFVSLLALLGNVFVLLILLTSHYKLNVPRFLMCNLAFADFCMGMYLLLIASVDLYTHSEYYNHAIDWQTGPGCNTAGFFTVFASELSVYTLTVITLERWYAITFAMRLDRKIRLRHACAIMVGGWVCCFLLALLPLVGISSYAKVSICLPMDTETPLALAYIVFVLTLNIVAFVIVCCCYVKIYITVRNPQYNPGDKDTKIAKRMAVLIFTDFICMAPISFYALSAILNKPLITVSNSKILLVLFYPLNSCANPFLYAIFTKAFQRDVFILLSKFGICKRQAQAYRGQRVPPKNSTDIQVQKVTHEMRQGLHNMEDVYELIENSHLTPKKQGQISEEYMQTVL
Sequence of Androgen receptor (Homo sapiens) (P10275 whole entry, looked up): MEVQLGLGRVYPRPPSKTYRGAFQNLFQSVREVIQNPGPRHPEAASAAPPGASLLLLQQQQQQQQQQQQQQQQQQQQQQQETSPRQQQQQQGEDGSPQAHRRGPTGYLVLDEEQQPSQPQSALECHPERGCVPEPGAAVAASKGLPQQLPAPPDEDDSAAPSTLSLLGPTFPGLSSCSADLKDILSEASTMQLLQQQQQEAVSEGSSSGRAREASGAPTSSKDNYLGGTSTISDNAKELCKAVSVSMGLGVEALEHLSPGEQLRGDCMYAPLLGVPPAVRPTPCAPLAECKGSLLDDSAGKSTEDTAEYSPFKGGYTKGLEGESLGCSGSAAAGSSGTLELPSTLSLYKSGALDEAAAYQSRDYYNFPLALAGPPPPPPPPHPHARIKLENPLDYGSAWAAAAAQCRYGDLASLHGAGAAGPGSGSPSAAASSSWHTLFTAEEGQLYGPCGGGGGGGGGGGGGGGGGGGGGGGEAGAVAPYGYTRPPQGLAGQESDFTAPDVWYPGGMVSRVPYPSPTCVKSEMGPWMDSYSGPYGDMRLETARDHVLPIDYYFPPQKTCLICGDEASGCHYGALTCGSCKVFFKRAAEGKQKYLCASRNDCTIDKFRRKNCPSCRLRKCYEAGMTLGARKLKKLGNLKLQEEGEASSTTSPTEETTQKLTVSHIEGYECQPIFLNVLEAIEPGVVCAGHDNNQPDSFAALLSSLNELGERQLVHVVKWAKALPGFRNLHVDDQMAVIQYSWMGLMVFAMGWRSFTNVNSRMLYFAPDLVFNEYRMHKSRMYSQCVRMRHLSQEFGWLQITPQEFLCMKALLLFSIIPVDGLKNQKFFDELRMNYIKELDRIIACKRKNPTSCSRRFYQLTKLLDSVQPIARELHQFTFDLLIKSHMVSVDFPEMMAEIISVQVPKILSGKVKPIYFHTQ
Sequence of Estrogen receptor (Homo sapiens) (P03372 whole entry, looked up): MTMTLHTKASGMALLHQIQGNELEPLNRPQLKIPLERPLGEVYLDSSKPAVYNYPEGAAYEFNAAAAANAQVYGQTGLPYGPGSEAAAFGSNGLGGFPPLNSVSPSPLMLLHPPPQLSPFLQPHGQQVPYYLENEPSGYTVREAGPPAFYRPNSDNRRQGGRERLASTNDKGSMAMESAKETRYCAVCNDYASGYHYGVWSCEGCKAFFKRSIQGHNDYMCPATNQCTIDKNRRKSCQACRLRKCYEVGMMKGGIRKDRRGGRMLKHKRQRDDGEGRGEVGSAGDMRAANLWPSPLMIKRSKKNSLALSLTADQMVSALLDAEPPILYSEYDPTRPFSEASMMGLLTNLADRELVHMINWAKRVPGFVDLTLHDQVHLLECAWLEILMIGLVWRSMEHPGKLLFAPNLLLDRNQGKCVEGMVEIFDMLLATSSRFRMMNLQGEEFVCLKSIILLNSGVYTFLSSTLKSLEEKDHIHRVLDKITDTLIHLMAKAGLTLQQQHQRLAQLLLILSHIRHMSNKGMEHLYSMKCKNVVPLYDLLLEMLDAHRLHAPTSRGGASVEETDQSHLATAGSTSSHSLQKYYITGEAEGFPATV

CN1C[C@@H]2C[C@H]1CN2c1cc2c(cc1F)c(=O)c(C(=O)O)cn2C1CC1
inactive: activity change, negative = inhibition [1] 2.17% [at 19 µM] | activity change, negative = cytotoxicity [2] 5.3% [at 19 µM] | viability change, negative = cytotoxic [3] -1.9% [at 19 µM] | activity change, negative = inhibition [4] -3.45% [at 19 µM] | activation [5] 1.21% [at 19 µM] | activity change, negative = cytotoxicity [6] 0.0403% [at 19 µM] | activity change, negative = cytotoxicity [7] 1.14% [at 19 µM] | activity change, negative = cytotoxicity [8] 7% [at 19 µM] | activation [9] 0.617% [at 19 µM] | cAMP activity change [10] -2.22% [at 18.9 µM] | activity change, negative = inhibition [11] -7.57% [at 19 µM] | activity change, negative = cytotoxicity [12] -0.242% [at 19 µM] | activity change, negative = inhibition [13] 14.1% [at 18.9 µM] | activity change, negative = cytotoxicity [14] 18.9% [at 19 µM]

CC12CCC(C1)C(C)(C)C2O (centres undefined)
inactive: Potency [1] | outcome [2] | outcome [3] | outcome [15] | Potency [4] | Potency [16] | outcome [6] | outcome [7] | outcome [8] | outcome [11] | outcome [12] | Potency [17] | Potency [13] | outcome [18]

CN(C)CCOC(=O)C(c1ccccc1)C1(O)CCCC1 (centres undefined)
inactive: Potency [1] | outcome [2] | outcome [3] | outcome [19] | Potency [4] | Potency [5] | Potency [16] | outcome [6] | outcome [7] | outcome [8] | Potency [9] | outcome [10] | outcome [11] | outcome [12] | Potency [17] | Potency [13] | outcome [18]

CC(C)CO
inactive: Potency [1] | outcome [2] | outcome [3] | outcome [15] | Potency [4] | outcome [6] | outcome [8] | outcome [11] | outcome [14]

CCNC(=O)NCc1cccc(Cl)c1
inactive: Potency [1] | outcome [2] | outcome [3] | outcome [19] | Potency [4] | outcome [6] | outcome [8] | outcome [10] | outcome [12] | Potency [13] | outcome [18] | outcome [14]

CC1(C)CC(OC(=O)CCCCCCCCC(=O)OC2CC(C)(C)NC(C)(C)C2)CC(C)(C)N1
inactive: activity change, negative = inhibition [1] 6.2% [at 19 µM] | activity change, negative = cytotoxicity [2] -7.5% [at 19 µM] | viability change, negative = cytotoxic [3] -15.1% [at 19 µM] | activity change [19] 0.253% [at 18.9 µM] | activity change, negative = inhibition [4] -29.1% [at 19 µM] | activation [5] -4.04% [at 19 µM] | activity, negative = inhibition [16] -12.7% [at 19 µM] | activity change, negative = cytotoxicity [6] 0.897% [at 19 µM] | activity change, negative = cytotoxicity [8] -21.6% [at 19 µM] | activation [9] -0.324% [at 19 µM] | cAMP activity change [10] -0.26% [at 18.9 µM] | activity change, negative = inhibition [11] -9.89% [at 19 µM] | activity change, negative = cytotoxicity [12] -0.743% [at 19 µM] | activation [17] 0.194% [at 19 µM] | activity change, negative = inhibition [13] 5.15% [at 18.9 µM] | activity change, negative = cytotoxicity [18] -13.3% [at 18.9 µM] | activity change, negative = cytotoxicity [14] 0.742% [at 19 µM]

CCCCOCC(C)O (centres undefined)
inactive: Potency [1] | outcome [2] | outcome [3] | outcome [19] | Potency [4] | outcome [6] | outcome [8] | outcome [10] | outcome [11] | outcome [12] | Potency [17] | Potency [13] | outcome [18] | outcome [14]

CCOc1ccccc1OCC1CNCCO1 (centres undefined)
inactive: Potency [1] | outcome [2] | outcome [3] | outcome [19] | Potency [4] | Potency [5] | Potency [16] | outcome [6] | outcome [20] | outcome [8] | outcome [10] | outcome [11] | outcome [12] | Potency [17] | Potency [13] | outcome [18] | outcome [14]

CN(C)C(C)(C)CO
inactive: Potency [1] | outcome [2] | outcome [3] | outcome [19] | Potency [4] | Potency [16] | outcome [6] | outcome [7] | outcome [8] | outcome [11] | outcome [12] | Potency [17] | Potency [13] | outcome [18] | outcome [14]

CC(C)NC(=O)c1ccc(C=O)cc1
inactive: Potency [1] | outcome [2] | outcome [3] | outcome [19] | Potency [4] | Potency [16] | outcome [6] | outcome [7] | outcome [20] | outcome [8] | outcome [10] | outcome [12] | Potency [13] | outcome [14]

CC1(C)O[C@H]2CC(=O)OC[C@]23[C@H]2CC[C@@]4(C)[C@H](c5ccoc5)OC(=O)[C@H]5O[C@]54[C@]2(C)C(=O)C[C@@H]13
inactive: Potency [1] | outcome [2] | outcome [3] | outcome [19] | Potency [4] | Potency [5] | Potency [16] | outcome [6] | outcome [8] | Potency [9] | outcome [10] | outcome [11] | outcome [12] | Potency [13] | outcome [18]

CC(O)COC(C)(C)C (centres undefined)
inactive: Potency [1] | outcome [2] | outcome [3] | outcome [15] | Potency [4] | outcome [6] | outcome [7] | outcome [8] | outcome [12] | Potency [17] | Potency [13]

COC(=O)c1cccc(Cl)c1
inactive: Potency [1] | outcome [2] | outcome [3] | outcome [19] | Potency [4] | Potency [16] | outcome [6] | outcome [7] | outcome [8] | Potency [9] | outcome [12] | Potency [13] | outcome [18] | outcome [14]

O/N=C/C=N/O
inactive: Potency [1] | outcome [2] | outcome [3] | outcome [19] | Potency [4] | Potency [5] | Potency [16] | outcome [6] | outcome [7] | outcome [8] | outcome [10] | outcome [11] | outcome [12] | Potency [17] | Potency [13] | outcome [18] | outcome [14]

CC(=O)CC(=O)Nc1ccc(C)cc1C
inactive: Potency [1] | outcome [2] | outcome [3] | outcome [15] | Potency [5] | Potency [16] | outcome [6] | outcome [7] | outcome [20] | outcome [8] | outcome [10] | outcome [12] | outcome [14]

CC(=O)O[C@@H]1CC2CCC1(C)C2(C)C (some centres undefined)
inactive: Potency [1] | outcome [2] | outcome [3] | outcome [19] | Potency [4] | Potency [5] | Potency [16] | outcome [6] | outcome [7] | outcome [20] | outcome [8] | outcome [10] | outcome [12] | Potency [17] | Potency [13] | outcome [14]

CC1(C)Cc2cccc(N)c2O1
inactive: Potency [1] | outcome [2] | outcome [3] | outcome [15] | Potency [4] | outcome [6] | outcome [8] | Potency [9] | outcome [10] | outcome [11] | outcome [12] | Potency [17] | Potency [13] | outcome [18] | outcome [14]
